About 83,000 compounds went through this panel and 20% of them were active in at least one assay; those are over-represented in the sample as a whole.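 48-hour exposure, single concentration, 96-well plates; percent growth endpoint where 0 means no net growth. Active: below 10.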 Unmarked numbers belong to inactive results. Activity calls are given as the source filed them.
Key:
Test in all cases: NCI-60 one-dose screen, 48 h (100 = growth as untreated, 0 = no growth, -100 = all killed)
786-0 renal = conditions: 10 µM unless noted
DU-145 prostate = conditions: 10 µM unless noted
MDA-MB-231 breast = conditions: 10 µM unless noted
SF-268 CNS = conditions: 10 µM unless noted
SF-539 CNS = conditions: 10 µM unless noted
UACC-257 melanoma = conditions: 10 µM unless noted
HCT-15 colon = conditions: 10 µM
SNB-19 CNS = conditions: 10 µM unless noted
PC-3 prostate = conditions: 10 µM unless noted
UACC-62 melanoma = conditions: 10 µM unless noted
LOX IMVI melanoma = conditions: 10 µM unless noted
SK-MEL-28 melanoma = conditions: 10 µM unless noted
SN12C renal = conditions: 10 µM unless noted
MOLT-4 leukemia = conditions: 10 µM
OVCAR-8 ovarian = conditions: 10 µM unless noted
OVCAR-3 ovarian = conditions: 10 µM unless noted
MDA-MB-435 melanoma = conditions: 10 µM unless noted
SW-620 colon = conditions: 10 µM unless noted
MCF7 breast = conditions: 10 µM unless noted
KM12 colon = conditions: 10 µM unless noted

For `COc1ccccc1N1CCN(CCc2c[nH]c3cc4c(cc23)OCO4)CC1`, the growth (786-0 renal) was 79%, the growth (DU-145 prostate) was 103% and the growth (MDA-MB-231 breast) was 79.8%. For the same compound, the growth (SF-268 CNS) was 91.6%, the growth (SF-539 CNS) was 77.8% and the growth (UACC-257 melanoma) was 56.7%. For the same compound, the growth (HCT-15 colon) was 68%, the growth (SNB-19 CNS) was 79.6% and the growth (PC-3 prostate) was 58.4%. It also gave a growth (UACC-62 melanoma) of 69.2%, a growth (LOX IMVI melanoma) of 60.4% and a growth (SK-MEL-28 melanoma) of 94.2%. The growth (SN12C renal) was 68.4%, the growth (MOLT-4 leukemia) was 84.7% and the growth (OVCAR-8 ovarian) was 88.4%. It also gave a growth (OVCAR-3 ovarian) of 91.2%, a growth (MDA-MB-435 melanoma) of 78% and a growth (SW-620 colon) of 88.6%. It also gave a growth (MCF7 breast) of 78.7% and a growth (KM12 colon) of 84%.

Compound `CC(C)N=C(NC(C)C)N1CC1` has a growth (786-0 renal) of 116%, a growth (DU-145 prostate) of 122% and a growth (MDA-MB-231 breast) of 96.9%. It also gave a growth (SF-268 CNS) of 108%, a growth (SF-539 CNS) of 103% and a growth (UACC-257 melanoma) of 105%. The growth (HCT-15 colon) was 110%, the growth (SNB-19 CNS) was 115% and the growth (PC-3 prostate) was 112%. The growth (UACC-62 melanoma) was 105%, the growth (LOX IMVI melanoma) was 116% and the growth (SK-MEL-28 melanoma) was 106%. For the same compound, the growth (SN12C renal) was 111%, the growth (MOLT-4 leukemia) was 105% and the growth (OVCAR-8 ovarian) was 108%. It also gave a growth (OVCAR-3 ovarian) of 109%, a growth (MDA-MB-435 melanoma) of 103% and a growth (SW-620 colon) of 110%. For the same compound, the growth (MCF7 breast) was 102% and the growth (KM12 colon) was 110%.

In the case of `O=C(N/N=C/c1ccc(N(CCCl)CCCl)cc1)c1cc(=O)[nH]c(=O)[nH]1`, the growth (786-0 renal) is reported as 83.2%, the growth (DU-145 prostate) is reported as 91.4% and the growth (SF-268 CNS) is reported as 95.2%. The growth (SF-539 CNS) was 91.3%, the growth (UACC-257 melanoma) was 101% and the growth (HCT-15 colon) was 97.8%. For the same compound, the growth (PC-3 prostate) was 89.2%, the growth (LOX IMVI melanoma) was 93.4% and the growth (SK-MEL-28 melanoma) was 116%. It also gave a growth (OVCAR-8 ovarian) of 93.5%, a growth (OVCAR-3 ovarian) of 115% and a growth (MDA-MB-435 melanoma) of 116%. The growth (SW-620 colon) was 108%, the growth (MCF7 breast) was 74.5% and the growth (KM12 colon) was 111%.

In the case of `[O]=[Sn]([CH]1CCCCC1)[CH]1CCCCC1`, the growth (786-0 renal) is reported as -97.6% (active), the growth (DU-145 prostate) is reported as -98% (active) and the growth (MDA-MB-231 breast) is reported as -78.3% (active). The growth (SF-268 CNS) was -98.9% (active), the growth (SF-539 CNS) was -92.5% (active) and the growth (UACC-257 melanoma) was -88.3% (active). For the same compound, the growth (HCT-15 colon) was -78.1% (active), the growth (SNB-19 CNS) was -84.4% (active) and the growth (PC-3 prostate) was -91.2% (active). The growth (UACC-62 melanoma) was -93.3% (active), the growth (LOX IMVI melanoma) was -89.6% (active) and the growth (SK-MEL-28 melanoma) was -94.8% (active). The growth (SN12C renal) was -80.5% (active), the growth (MOLT-4 leukemia) was 6.59% (active) and the growth (OVCAR-8 ovarian) was -66.2% (active). For the same compound, the growth (OVCAR-3 ovarian) was -98% (active), the growth (MDA-MB-435 melanoma) was -88.4% (active) and the growth (SW-620 colon) was -86.8% (active). The growth (MCF7 breast) was -88% (active) and the growth (KM12 colon) was -94% (active).

`O=C1c2ccccc2C(=O)N1[N+](=O)[O-]` gave a growth (786-0 renal) of 100%, a growth (DU-145 prostate) of 106% and a growth (MDA-MB-231 breast) of 101%. It also gave a growth (SF-268 CNS) of 104%, a growth (SF-539 CNS) of 108% and a growth (UACC-257 melanoma) of 101%. For the same compound, the growth (HCT-15 colon) was 110%, the growth (SNB-19 CNS) was 6.79% (active) and the growth (PC-3 prostate) was 94.9%. It also gave a growth (UACC-62 melanoma) of 96.1%, a growth (LOX IMVI melanoma) of 91.6% and a growth (SK-MEL-28 melanoma) of 112%. The growth (SN12C renal) was 97.2%, the growth (MOLT-4 leukemia) was 108% and the growth (OVCAR-8 ovarian) was 100%. For the same compound, the growth (OVCAR-3 ovarian) was 106%, the growth (MDA-MB-435 melanoma) was 110% and the growth (SW-620 colon) was 103%. For the same compound, the growth (MCF7 breast) was 92.5% and the growth (KM12 colon) was 101%.

`CC1CC=CCC12C(=O)NC(=S)NC2=O` (stereo not given) gave a growth (786-0 renal) of 107%, a growth (DU-145 prostate) of 122% and a growth (MDA-MB-231 breast) of 117%. The growth (SF-268 CNS) was 115%, the growth (SF-539 CNS) was 98.8% and the growth (UACC-257 melanoma) was 114%. The growth (HCT-15 colon) was 103%, the growth (SNB-19 CNS) was 109% and the growth (PC-3 prostate) was 98.4%. It also gave a growth (UACC-62 melanoma) of 105%, a growth (LOX IMVI melanoma) of 106% and a growth (SK-MEL-28 melanoma) of 101%. For the same compound, the growth (SN12C renal) was 99.8%, the growth (MOLT-4 leukemia) was 109% and the growth (OVCAR-8 ovarian) was 104%. It also gave a growth (OVCAR-3 ovarian) of 118%, a growth (MDA-MB-435 melanoma) of 106% and a growth (SW-620 colon) of 104%. It also gave a growth (MCF7 breast) of 105% and a growth (KM12 colon) of 116%.

`Nc1c(Br)cc2c3c(cccc13)-c1ccccc1-2` was tested, and the growth (786-0 renal) was 94.9%, the growth (DU-145 prostate) was 70% and the growth (MDA-MB-231 breast) was 48.7%. It also gave a growth (SF-268 CNS) of 87.7%, a growth (SF-539 CNS) of 77.7% and a growth (UACC-257 melanoma) of 88.4%. The growth (HCT-15 colon) was 49.3%, the growth (SNB-19 CNS) was 92.9% and the growth (PC-3 prostate) was 47.4%. The growth (UACC-62 melanoma) was 81.2%, the growth (LOX IMVI melanoma) was 53.7% and the growth (SK-MEL-28 melanoma) was 99.7%. For the same compound, the growth (SN12C renal) was 90.4%, the growth (MOLT-4 leukemia) was 53.8% and the growth (OVCAR-8 ovarian) was 70.9%. The growth (OVCAR-3 ovarian) was 64.4%, the growth (MDA-MB-435 melanoma) was 78.8% and the growth (SW-620 colon) was 90.4%. It also gave a growth (MCF7 breast) of 38.7% and a growth (KM12 colon) of 57.4%.

`OB([O][Hg][c]1ccccc1)[O][Hg][c]1ccccc1` was tested, and the growth (786-0 renal) was -76.6% (active), the growth (DU-145 prostate) was -73.5% (active) and the growth (MDA-MB-231 breast) was -69.8% (active). The growth (SF-268 CNS) was -51.2% (active), the growth (SF-539 CNS) was -87.7% (active) and the growth (UACC-257 melanoma) was -98.3% (active). The growth (HCT-15 colon) was -70.3% (active), the growth (SNB-19 CNS) was 5.87% (active) and the growth (PC-3 prostate) was -60.4% (active). The growth (UACC-62 melanoma) was -99.1% (active), the growth (LOX IMVI melanoma) was -29.2% (active) and the growth (SK-MEL-28 melanoma) was -83.2% (active). For the same compound, the growth (SN12C renal) was -99.6% (active), the growth (MOLT-4 leukemia) was -38.8% (active) and the growth (OVCAR-8 ovarian) was -97.1% (active). For the same compound, the growth (OVCAR-3 ovarian) was -89.6% (active), the growth (MDA-MB-435 melanoma) was -84% (active) and the growth (SW-620 colon) was -48.9% (active). For the same compound, the growth (MCF7 breast) was -39.4% (active) and the growth (KM12 colon) was 14.7%.
